Test results: the supplement of paper PMC10849652
Targets with a hit are over-represented here; the source holds about 7,900 in all. About 0.6% of all pairs of compound and target were hits.

What follows are targets tested with COC1=CC=C(C=C1)CN2C=CC3=C2C=C(C=C3)C(=O)NO (assay: log2 fold change, soluble protein after heating vs DMSO (PISA); higher = thermal stabilisation; K562 cells, 10 uM, 30 min; active = over 0.2 and 3.5 SD of the protein, either way, in both replicates (recomputed)).
Method in brief: (§1)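 K562 cells at 2×10^6 cells/mL were given 10 μM compound for 30 min. Aliquots then went through 3 min of heating across 48°C-58°C, were pooled, and were extracted in PBS with 0.5% NP-40 at 4°C, and the supernatant after 21,000xg for 90 min was quantified by TMTpro 16plex LC-MS/MS with channel sums equalised. Thermal stability relative to control samples, from duplicates, is given as log2 fold change.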

Chain of UniProt Q8NDX5 (Q8NDX5 whole entry, looked up): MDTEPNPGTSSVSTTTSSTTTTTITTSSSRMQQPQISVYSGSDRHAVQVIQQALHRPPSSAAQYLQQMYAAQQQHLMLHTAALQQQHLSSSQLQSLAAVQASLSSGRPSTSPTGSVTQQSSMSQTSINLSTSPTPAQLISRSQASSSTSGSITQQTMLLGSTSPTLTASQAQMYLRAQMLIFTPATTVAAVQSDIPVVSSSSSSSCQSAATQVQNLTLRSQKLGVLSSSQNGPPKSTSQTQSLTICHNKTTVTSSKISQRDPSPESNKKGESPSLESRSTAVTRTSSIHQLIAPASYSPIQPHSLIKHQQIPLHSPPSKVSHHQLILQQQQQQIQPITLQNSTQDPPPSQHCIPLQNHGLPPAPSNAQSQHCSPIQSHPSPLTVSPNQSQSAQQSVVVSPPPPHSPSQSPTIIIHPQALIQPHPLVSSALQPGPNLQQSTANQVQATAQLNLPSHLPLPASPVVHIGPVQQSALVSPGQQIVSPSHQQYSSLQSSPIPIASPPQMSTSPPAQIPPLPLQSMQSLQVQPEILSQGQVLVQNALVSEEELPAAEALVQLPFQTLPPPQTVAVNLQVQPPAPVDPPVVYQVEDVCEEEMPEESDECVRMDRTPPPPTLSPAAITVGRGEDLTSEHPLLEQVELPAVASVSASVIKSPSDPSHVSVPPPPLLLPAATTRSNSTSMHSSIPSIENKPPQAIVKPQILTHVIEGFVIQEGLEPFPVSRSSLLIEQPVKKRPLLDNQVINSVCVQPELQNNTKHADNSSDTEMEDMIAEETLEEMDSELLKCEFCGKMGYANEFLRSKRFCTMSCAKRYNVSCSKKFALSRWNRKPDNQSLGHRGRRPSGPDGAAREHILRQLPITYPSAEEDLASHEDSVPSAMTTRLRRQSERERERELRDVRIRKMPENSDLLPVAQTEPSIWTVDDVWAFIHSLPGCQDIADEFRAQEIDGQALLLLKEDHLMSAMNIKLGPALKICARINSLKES
Chain of UniProt Q14442 (Q14442 whole entry, looked up): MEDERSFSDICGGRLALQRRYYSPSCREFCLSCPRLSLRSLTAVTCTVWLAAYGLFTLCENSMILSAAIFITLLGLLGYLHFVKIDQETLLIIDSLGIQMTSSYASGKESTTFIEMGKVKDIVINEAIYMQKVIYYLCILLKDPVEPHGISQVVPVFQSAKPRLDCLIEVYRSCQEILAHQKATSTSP
Chain of UniProt Q14671 (Q14671 whole entry, looked up): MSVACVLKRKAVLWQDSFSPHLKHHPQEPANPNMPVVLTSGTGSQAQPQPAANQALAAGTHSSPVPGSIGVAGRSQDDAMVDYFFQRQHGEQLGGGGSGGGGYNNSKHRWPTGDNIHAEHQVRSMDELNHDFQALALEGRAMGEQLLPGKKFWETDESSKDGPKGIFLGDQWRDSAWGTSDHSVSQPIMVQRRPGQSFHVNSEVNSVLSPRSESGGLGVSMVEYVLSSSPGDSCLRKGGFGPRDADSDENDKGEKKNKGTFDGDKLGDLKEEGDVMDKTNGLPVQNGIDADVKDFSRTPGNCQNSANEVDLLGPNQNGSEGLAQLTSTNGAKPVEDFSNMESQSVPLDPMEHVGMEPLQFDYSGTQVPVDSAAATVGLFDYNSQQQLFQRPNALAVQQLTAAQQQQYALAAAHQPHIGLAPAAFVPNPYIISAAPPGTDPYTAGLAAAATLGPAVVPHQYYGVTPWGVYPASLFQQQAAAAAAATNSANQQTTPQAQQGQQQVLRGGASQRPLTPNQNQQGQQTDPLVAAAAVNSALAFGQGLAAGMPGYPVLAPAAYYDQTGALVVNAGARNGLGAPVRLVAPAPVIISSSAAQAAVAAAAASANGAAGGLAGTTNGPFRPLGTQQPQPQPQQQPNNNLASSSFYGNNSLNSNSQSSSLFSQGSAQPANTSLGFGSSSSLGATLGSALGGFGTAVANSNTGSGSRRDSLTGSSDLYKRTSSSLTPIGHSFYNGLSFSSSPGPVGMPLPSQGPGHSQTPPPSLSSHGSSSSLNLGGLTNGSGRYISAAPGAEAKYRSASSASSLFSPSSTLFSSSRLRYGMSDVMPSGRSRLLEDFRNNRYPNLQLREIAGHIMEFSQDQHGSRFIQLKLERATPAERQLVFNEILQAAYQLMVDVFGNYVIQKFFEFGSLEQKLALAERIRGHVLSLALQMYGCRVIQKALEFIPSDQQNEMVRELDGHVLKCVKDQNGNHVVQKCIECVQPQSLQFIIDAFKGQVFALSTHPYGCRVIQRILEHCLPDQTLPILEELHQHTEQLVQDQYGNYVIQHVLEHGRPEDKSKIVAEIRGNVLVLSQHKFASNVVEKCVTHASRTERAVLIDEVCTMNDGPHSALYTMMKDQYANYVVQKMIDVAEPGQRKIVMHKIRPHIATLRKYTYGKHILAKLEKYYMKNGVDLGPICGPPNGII
Chain of UniProt Q9NYI0 (Q9NYI0 whole entry, looked up): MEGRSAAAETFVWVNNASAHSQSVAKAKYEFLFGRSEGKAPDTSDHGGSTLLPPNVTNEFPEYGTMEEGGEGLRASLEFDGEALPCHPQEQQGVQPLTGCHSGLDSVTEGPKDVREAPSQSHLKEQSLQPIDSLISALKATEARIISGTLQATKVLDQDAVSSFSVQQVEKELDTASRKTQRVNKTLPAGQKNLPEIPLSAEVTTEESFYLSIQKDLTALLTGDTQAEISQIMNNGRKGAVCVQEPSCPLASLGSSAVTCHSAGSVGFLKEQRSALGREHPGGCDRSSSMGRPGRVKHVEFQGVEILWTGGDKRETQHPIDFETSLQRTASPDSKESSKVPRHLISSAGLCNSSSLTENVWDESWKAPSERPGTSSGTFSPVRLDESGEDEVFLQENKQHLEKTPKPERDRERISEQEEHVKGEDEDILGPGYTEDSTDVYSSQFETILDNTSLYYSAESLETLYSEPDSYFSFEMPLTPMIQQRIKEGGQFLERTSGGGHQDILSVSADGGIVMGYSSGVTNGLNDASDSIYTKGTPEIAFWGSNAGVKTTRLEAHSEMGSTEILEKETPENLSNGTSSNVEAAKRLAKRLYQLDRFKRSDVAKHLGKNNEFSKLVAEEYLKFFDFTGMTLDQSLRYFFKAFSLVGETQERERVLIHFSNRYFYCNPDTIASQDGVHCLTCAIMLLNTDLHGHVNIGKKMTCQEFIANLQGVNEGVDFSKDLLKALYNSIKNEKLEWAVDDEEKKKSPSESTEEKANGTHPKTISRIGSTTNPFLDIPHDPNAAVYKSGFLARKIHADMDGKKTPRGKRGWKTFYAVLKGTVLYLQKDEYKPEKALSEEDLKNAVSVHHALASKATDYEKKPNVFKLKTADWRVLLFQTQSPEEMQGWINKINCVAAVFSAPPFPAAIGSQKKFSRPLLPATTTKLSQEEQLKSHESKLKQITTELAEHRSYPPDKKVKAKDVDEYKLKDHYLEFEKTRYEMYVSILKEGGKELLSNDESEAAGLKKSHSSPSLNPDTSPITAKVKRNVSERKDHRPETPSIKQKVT
Chain of UniProt Q15126 (Q15126 whole entry, looked up): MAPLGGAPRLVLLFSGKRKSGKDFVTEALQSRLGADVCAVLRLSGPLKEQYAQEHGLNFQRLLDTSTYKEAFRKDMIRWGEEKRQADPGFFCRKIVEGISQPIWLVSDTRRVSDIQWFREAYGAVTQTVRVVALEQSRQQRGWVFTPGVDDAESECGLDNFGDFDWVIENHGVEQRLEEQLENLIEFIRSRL
Chain of UniProt Q86UU1 (Q86UU1 whole entry, looked up): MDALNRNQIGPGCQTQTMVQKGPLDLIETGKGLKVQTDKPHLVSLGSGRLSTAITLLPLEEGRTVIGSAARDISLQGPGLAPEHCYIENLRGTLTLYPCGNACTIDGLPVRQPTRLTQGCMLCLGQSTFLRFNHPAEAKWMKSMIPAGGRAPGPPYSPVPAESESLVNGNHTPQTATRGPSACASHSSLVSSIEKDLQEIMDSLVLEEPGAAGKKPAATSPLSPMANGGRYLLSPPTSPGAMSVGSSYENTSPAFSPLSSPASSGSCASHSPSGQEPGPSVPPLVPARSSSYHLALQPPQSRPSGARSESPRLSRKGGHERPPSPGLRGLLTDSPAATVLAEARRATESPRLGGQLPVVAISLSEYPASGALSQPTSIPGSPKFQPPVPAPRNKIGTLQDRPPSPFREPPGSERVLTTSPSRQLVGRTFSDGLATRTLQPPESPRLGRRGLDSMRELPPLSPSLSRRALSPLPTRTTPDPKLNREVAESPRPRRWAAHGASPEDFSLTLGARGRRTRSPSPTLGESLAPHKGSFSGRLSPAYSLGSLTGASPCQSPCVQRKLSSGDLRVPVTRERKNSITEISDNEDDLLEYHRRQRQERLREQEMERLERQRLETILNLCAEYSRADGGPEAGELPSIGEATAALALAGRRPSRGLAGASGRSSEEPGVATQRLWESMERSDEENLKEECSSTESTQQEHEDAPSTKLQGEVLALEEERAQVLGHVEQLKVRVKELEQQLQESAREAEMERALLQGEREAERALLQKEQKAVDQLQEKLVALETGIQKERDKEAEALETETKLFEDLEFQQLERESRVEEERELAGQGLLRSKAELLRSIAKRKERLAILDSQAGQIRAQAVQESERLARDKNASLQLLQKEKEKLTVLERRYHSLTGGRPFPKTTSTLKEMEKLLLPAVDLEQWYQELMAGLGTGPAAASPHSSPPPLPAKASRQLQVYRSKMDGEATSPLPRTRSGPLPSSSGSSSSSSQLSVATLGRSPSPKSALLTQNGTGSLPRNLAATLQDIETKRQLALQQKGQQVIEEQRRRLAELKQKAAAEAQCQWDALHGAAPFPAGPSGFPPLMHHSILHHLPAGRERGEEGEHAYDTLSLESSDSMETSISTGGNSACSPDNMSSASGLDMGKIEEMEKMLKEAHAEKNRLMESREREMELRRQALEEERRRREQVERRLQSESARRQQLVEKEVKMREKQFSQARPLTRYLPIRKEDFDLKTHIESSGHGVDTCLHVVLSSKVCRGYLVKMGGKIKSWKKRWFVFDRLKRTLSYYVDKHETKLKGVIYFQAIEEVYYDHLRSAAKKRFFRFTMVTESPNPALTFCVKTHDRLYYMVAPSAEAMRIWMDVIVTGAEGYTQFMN

log2 fold change, inactive:
PDE4DIP (UniProt E9PS60) 0
PIAS4 (UniProt Q8N2W9) 0.049
PKM isoform 2 (UniProt P14618) 0.141
PTEN isoform 2 (UniProt P60484) 0.081
PDE4A (UniProt P27815) -0.442
PSMC3 (UniProt E9PLG2) -0.612
PPP2R5C isoform 2 (UniProt Q13362) 0.159
POLR2E (UniProt P19388) 0.095
PUM1 (UniProt Q14671) -0.029
PCF11 (UniProt O94913) -0.169
PHLDB1 isoform 2 (UniProt Q86UU1) 0
PSD3 (UniProt Q9NYI0) -0.003
PSMD8 (UniProt K7ERW6) -0.188
PSMA3 (UniProt G3V4X5) -0.122
PIGH (UniProt Q14442) -0.029
PCBP2 (UniProt F8VZX2) 0.03
PSMA3 (UniProt H0YJ03) 0.362
PHC3 isoform 7 (UniProt Q8NDX5) 0.287

The targets below were run with CON(C)C(=O)N1N=C(c2cc(F)ccc2F)S[C@@]1(CCCN)c1ccccc1 [filanesib] in the same assay as above.
Method in brief: as §1

log2 fold change, inactive:
PKM isoform 2 (UniProt P14618) 0.04
PRKD2 (UniProt M0R346) 0.038
PTPA (UniProt A6PVN8) 0.019
PSMC3 (UniProt E9PLG2) 0.17
PMVK (UniProt Q15126) 0.198
PEX5 isoform 4 (UniProt P50542) 0.064
PPP1R12C (UniProt Q9BZL4) 0.066
PHC3 isoform 7 (UniProt Q8NDX5) -0.029
POLB (UniProt P06746) -0.155

These targets were tested with CO[C@H]1C[C@@H]2CC[C@@H](C)[C@@](O)(O2)C(=O)C(=O)N2CCCC[C@H]2C(=O)O[C@H]([C@H](C)C[C@@H]2CC[C@H](n3cnnn3)[C@H](OC)C2)CC(=O)[C@H](C)/C=C(\C)[C@@H](O)[C@@H](OC)C(=O)[C@H](C)C[C@H](C)/C=C/C=C/C=C/1C [zotarolimus] in the same assay as above.
Method in brief: as §1

log2 fold change, inactive:
PDE4DIP (UniProt E9PS60) -0.032
PTPA (UniProt A6PVN8) -0.143
PDE4A (UniProt P27815) 0.07
PRR14L (UniProt Q5THK1) -0.083
PMVK (UniProt Q15126) 0.083
POLR2E (UniProt P19388) -0.065
PUM1 (UniProt Q14671) -0.076
PCF11 (UniProt O94913) -0.119
PHLDB1 isoform 2 (UniProt Q86UU1) 0.014
PSD3 (UniProt Q9NYI0) 0.074
PSMD8 (UniProt K7EK21) -0.174
PUF60 isoform 2 (UniProt Q9UHX1) 0.18
PIGH (UniProt Q14442) 0.031
PEX5 isoform 4 (UniProt P50542) -0.048
PCBP2 (UniProt F8VZX2) 0.158
PSMC1 (UniProt G3V4X1) -0.045
PSMA3 (UniProt H0YJ03) -0.004
PHC3 isoform 7 (UniProt Q8NDX5) 0.001
POLB (UniProt P06746) 0.215
